# According to PubChem BioAssay (EPA / NIEHS):
# Active and inactive are the calls of the source. How the source made its calls: active means hit-call score of the fitted dose curve at least 0.9, where 1 is the maximum; inactive means score below 0.9.
# Assays:
# Conditions in all cases: mRNA level, 48 h; actives raise or lower the signal
# CYP2E1 (gene 1571) = assay: LTEA_HepaRG_CYP2E1: Life Technologies and Expression Analysis (LTEA) Assay for CYP2E1 using HepaRG (AID 2283485)
# How it was run: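 Readout is qRT-PCR of CYP2E1 mRNA, normalized to three housekeeping genes and fitted bidirectionally against 0.5% DMSO. HepaRG cells were dosed 48 h at eight concentrations, highest 100 uM with half-log dilutions.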
# CYP4A11 (gene 1579) = assay: LTEA_HepaRG_CYP4A11: Life Technologies and Expression Analysis (LTEA) Assay for CYP4A11 using HepaRG (AID 2283486)
# How it was run: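 Readout is CYP4A11 transcript level by qRT-PCR, normalized to three housekeeping genes and fitted bidirectionally against 0.5% DMSO. Human HepaRG cells were treated 48 h, in duplicate, with an 8-point half-log series topping at 100 uM.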
# [1] = read-out: Cytochrome P450 3A4 (Homo sapiens) (UniProt P08684); assay: LTEA_HepaRG_CYP3A4: Life Technologies and Expression Analysis (LTEA) Assay for CYP3A4 using HepaRG (AID 2283487)
# How it was run: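 CYP3A4 transcript measured by TaqMan qRT-PCR and normalized to three housekeeping genes after 48 h chemical exposure of human HepaRG cells. Top concentration 100 uM, half-log steps, 0.5% DMSO vehicle; gain or loss fitted against DMSO baseline.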
# [2] = read-out: DNA damage-inducible transcript 3 (DDIT3), DDIT3 (gene 1649); assay: LTEA_HepaRG_DDIT3: Life Technologies and Expression Analysis (LTEA) Assay for DNA damage-inducible transcript 3 (DDIT3) using HepaRG (AID 2283488)
# How it was run: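 Cells are human HepaRG liver cells treated for 48 h with eight half-log concentrations up to 100 uM in 0.5% DMSO. Transcript levels come from qRT-PCR normalized to three housekeeping genes, with activity fitted in both directions relative to vehicle.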
# [3] = read-out: Pro-epidermal growth factor (Homo sapiens) (UniProt P01133); assay: LTEA_HepaRG_EGF: Life Technologies and Expression Analysis (LTEA) Assay for Epidermal growth factor (EGF) using HepaRG (AID 2283489)
# How it was run: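 EGF transcript measured by Fluidigm TaqMan qRT-PCR with three housekeeping genes for normalization, 48 h after dosing HepaRG cultures in duplicate (top 100 uM, half-log steps, 0.5% DMSO vehicle). Gain or loss relative to DMSO fitted.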
# [4] = read-out: Early growth response protein 1 (EGR1) transcription factor, EGR1 (gene 1958); assay: LTEA_HepaRG_EGR1: Life Technologies and Expression Analysis (LTEA) Assay for Early growth response protein 1 (EGR1) transcription factor using HepaRG (AID 2283490)
# How it was run: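 EGR1 transcript levels quantified by qRT-PCR (Fluidigm arrays) against three housekeeping genes after 48 h chemical exposure of HepaRG cells. Eight-point half-log series topping at 100 uM, 0.5% DMSO vehicle, analyzed for gain or loss.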
# [5] = read-out: Ezrin (EZR), EZR (gene 7430); assay: LTEA_HepaRG_EZR: Life Technologies and Expression Analysis (LTEA) Assay for Ezrin (EZR) using HepaRG (AID 2283491)
# How it was run: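 HepaRG, 48 h chemical exposure, 8-pt half-log series from 100 uM, 0.5% DMSO vehicle, duplicates. Read-out: EZR mRNA by TaqMan qRT-PCR (Fluidigm array), housekeeping-normalized; bidirectional curve fit vs DMSO baseline.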
# [6] = read-out: Cytochrome P450 3A7 (Homo sapiens) (UniProt P24462); assay: LTEA_HepaRG_CYP3A7: Life Technologies and Expression Analysis (LTEA) Assay for CYP3A7 using HepaRG (AID 2283492)
# How it was run: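 CYP3A7 transcript measured by qRT-PCR (ACTB, GAPDH, POLR2A normalization) after 48 h chemical exposure of HepaRG cells in duplicate. Eight half-log concentrations, maximum 100 uM, 0.5% DMSO vehicle; bidirectional curve fitting against DMSO baseline.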
# CYP3A5 (gene 1577) = assay: LTEA_HepaRG_CYP3A5: Life Technologies and Expression Analysis (LTEA) Assay for CYP3A5 using HepaRG (AID 2283493)
# How it was run: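 Human HepaRG hepatic cells receive 48 h chemical treatment at eight concentrations (half-log steps from 100 uM) in 0.5% DMSO. Expression of CYP3A5 is quantified by Fluidigm qRT-PCR and normalized to three reference genes.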
# [7] = read-out: Fatty Acid-Binding Protein 1 (FABP1), FABP1 (gene 2168); assay: LTEA_HepaRG_FABP1: Life Technologies and Expression Analysis (LTEA) Assay for Fatty Acid-Binding Protein 1 (FABP1) using HepaRG (AID 2283494)
# How it was run: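 FABP1 expression by TaqMan qRT-PCR, normalised to three housekeeping genes, in HepaRG cells after 48 h chemical treatment. Eight-point half-log series topping at 100 uM in 0.5% DMSO, duplicates; gain or loss fitted relative to vehicle.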
# [8] = read-out: Cytochrome P450 4A22 (Homo sapiens) (UniProt Q5TCH4); assay: LTEA_HepaRG_CYP4A22: Life Technologies and Expression Analysis (LTEA) Assay for Cytochrome P450 4A22 (CYP4A22) using HepaRG (AID 2283495)
# How it was run: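 Gene expression measured by qRT-PCR against three housekeeping genes (ACTB, GAPDH, POLR2A), with gain or loss fitted relative to 0.5% DMSO vehicle. HepaRG cultures received 48 h chemical treatment, top concentration 100 uM, half-log steps, duplicate wells.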
# [9] = read-out: Cytochrome P450 7A1 (Homo sapiens) (UniProt P22680); assay: LTEA_HepaRG_CYP7A1: Life Technologies and Expression Analysis (LTEA) Assay for Cytochrome P450 7A1 (CYP7A1) using HepaRG (AID 2283496)
# How it was run: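 HepaRG, 48 h exposure, 8-pt half-log series from 100 uM, 0.5% DMSO vehicle, duplicates. Readout: TaqMan qRT-PCR mRNA vs three housekeeping genes; bidirectional curve fit against DMSO baseline.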
# [10] = read-out: Glutathione S-Transferase (GSTA2), GSTA2 (gene 2939); assay: LTEA_HepaRG_GSTA2: Life Technologies and Expression Analysis (LTEA) Assay for Glutathione S-Transferase (GSTA2) using HepaRG (AID 2283497)
# How it was run: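 GSTA2 transcript levels came from Fluidigm TaqMan qRT-PCR normalized to three housekeeping genes, fitted in both directions against DMSO. HepaRG cultures received chemicals for 48 h in serum-free induction medium (0.5% DMSO), 8 half-log concentrations up to 100 uM, duplicate.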
# [11] = read-out: Glutamate-cysteine ligase catalytic (GCLC), GCLC (gene 2729); assay: LTEA_HepaRG_GCLC: Life Technologies and Expression Analysis (LTEA) Assay for Glutamate-cysteine ligase catalytic (GCLC) using HepaRG (AID 2283498)
# How it was run: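 Expression by TaqMan qRT-PCR, normalized to three housekeeping genes (ACTB, GAPDH, POLR2A), with up- or down-regulation fitted against DMSO. HepaRG cells dosed in duplicate for 48 h with 8 half-log concentrations up to 100 uM, vehicle 0.5% DMSO.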
# [12] = read-out: growth arrest and DNA damage 45 (GADD45G), GADD45G (gene 10912); assay: LTEA_HepaRG_GADD45G: Life Technologies and Expression Analysis (LTEA) Assay for growth arrest and DNA damage 45 (GADD45G) using HepaRG (AID 2283499)
# How it was run: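 GADD45G transcript level by qRT-PCR (housekeeping-normalized: ACTB, GAPDH, POLR2A) after 48 h chemical treatment of a single HepaRG lot in serum-free induction medium; eight-point half-log series up to 100 uM in 0.5% DMSO, duplicates, up- or down-regulation scored.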
# [13] = read-out: Glutamate-cysteine ligase regulatory (GCLM), GCLM (gene 2730); assay: LTEA_HepaRG_GCLM: Life Technologies and Expression Analysis (LTEA) Assay for Glutamate-cysteine ligase regulatory (GCLM) using HepaRG (AID 2283500)
# How it was run: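 Endpoint is GCLM transcript level by qRT-PCR, normalized to three housekeeping genes, after 48 h chemical exposure of human HepaRG cells (0.5% DMSO vehicle, top 100 uM, half-log dilutions). Fitting was bidirectional relative to DMSO.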
# [14] = read-out: Heat shock 70 kDa protein 1 (HSPA1A), gene 3303; assay: LTEA_HepaRG_HSPA1A: Life Technologies and Expression Analysis (LTEA) Assay for Heat shock 70 kDa protein 1 (HSPA1A) using HepaRG (AID 2283502)
# How it was run: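 Cells were plated and cultured for 48 h, then switched to serum-free induction medium. Chemicals were added at eight half-log concentrations up to 100 uM for 48 h. RNA was then isolated and HSPA1A measured by qRT-PCR with bidirectional curve fitting against DMSO.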
# [15] = read-out: Hypoxia-inducible factor 1-alpha (Homo sapiens) (UniProt Q16665); assay: LTEA_HepaRG_HIF1A: Life Technologies and Expression Analysis (LTEA) Assay for Hypoxia-inducible factor 1 (HIF1A) Trancription factor using HepaRG (AID 2283503)
# How it was run: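 HIF1A transcript level read by qRT-PCR (ACTB, GAPDH, POLR2A normalization) after 48 h chemical exposure of HepaRG cultures. Eight half-log concentrations, top 100 uM, 0.5% DMSO vehicle, duplicates; bidirectional curve fit against DMSO baseline.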
# [16] = read-out: 3-Hydroxy-3-Methylglutaryl-CoA Synthase 2 (HMGCS2), HMGCS2 (gene 3158); assay: LTEA_HepaRG_HMGCS2: Life Technologies and Expression Analysis (LTEA) Assay for 3-Hydroxy-3-Methylglutaryl-CoA Synthase 2 (HMGCS2) using HepaRG (AID 2283504)
# How it was run: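 Readout is HMGCS2 transcript by qRT-PCR, housekeeping-normalised (ACTB/GAPDH/POLR2A) and fitted bidirectionally against 0.5% DMSO. Differentiated HepaRG cells received chemicals 48 h, duplicate wells, eight half-log concentrations topping at 100 uM.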
# [17] = read-out: Glutathione S-transferase M3 (GSTM3), GSTM3 (gene 2947); assay: LTEA_HepaRG_GSTM3: Life Technologies and Expression Analysis (LTEA) Assay for Glutathione S-transferase M3 (GSTM3) using HepaRG (AID 2283501)
# How it was run: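 GSTM3 transcript levels came from Fluidigm TaqMan qRT-PCR normalized to three housekeeping genes, fitted in both directions against DMSO. HepaRG cultures received chemicals for 48 h in serum-free induction medium (0.5% DMSO), 8 half-log concentrations up to 100 uM, duplicate.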
# Cytochrome P450 3A4 (Homo sapiens), sequence (P08684 whole entry, looked up): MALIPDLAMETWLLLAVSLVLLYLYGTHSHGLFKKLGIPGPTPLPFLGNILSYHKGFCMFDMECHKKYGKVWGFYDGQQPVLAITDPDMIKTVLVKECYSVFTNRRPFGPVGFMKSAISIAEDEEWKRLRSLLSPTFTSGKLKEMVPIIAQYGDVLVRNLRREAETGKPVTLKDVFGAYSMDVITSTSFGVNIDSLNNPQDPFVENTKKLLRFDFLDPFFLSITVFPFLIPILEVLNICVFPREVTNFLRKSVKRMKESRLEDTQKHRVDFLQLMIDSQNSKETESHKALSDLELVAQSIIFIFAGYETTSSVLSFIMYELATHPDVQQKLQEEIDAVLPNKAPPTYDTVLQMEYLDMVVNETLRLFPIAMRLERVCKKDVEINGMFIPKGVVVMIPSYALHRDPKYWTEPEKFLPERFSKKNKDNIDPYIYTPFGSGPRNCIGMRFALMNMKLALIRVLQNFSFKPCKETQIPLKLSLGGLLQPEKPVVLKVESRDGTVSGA
# Hypoxia-inducible factor 1-alpha (Homo sapiens), sequence (Q16665 whole entry, looked up): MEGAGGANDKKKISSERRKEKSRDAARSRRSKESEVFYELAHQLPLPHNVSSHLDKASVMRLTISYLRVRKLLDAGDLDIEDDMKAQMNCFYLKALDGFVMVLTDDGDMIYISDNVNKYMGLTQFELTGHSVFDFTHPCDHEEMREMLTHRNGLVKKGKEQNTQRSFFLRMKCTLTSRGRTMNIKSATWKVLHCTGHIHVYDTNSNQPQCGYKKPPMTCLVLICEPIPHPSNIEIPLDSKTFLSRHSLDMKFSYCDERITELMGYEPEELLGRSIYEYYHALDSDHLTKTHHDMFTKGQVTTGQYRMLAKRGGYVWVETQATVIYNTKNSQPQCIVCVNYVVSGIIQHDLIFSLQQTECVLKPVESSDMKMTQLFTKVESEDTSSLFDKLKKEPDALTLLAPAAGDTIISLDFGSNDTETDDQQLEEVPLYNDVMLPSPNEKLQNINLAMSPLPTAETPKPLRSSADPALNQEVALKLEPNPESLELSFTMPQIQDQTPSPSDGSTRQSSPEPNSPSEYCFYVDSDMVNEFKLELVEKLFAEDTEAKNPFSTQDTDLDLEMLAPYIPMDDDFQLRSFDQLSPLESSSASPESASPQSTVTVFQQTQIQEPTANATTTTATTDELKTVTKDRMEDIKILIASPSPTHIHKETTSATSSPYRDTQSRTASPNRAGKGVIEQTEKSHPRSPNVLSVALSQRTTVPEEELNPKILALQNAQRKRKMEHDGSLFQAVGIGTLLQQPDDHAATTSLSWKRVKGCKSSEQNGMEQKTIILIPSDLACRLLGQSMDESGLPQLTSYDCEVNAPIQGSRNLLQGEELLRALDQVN
# Cytochrome P450 3A7 (Homo sapiens), sequence (P24462 whole entry, looked up): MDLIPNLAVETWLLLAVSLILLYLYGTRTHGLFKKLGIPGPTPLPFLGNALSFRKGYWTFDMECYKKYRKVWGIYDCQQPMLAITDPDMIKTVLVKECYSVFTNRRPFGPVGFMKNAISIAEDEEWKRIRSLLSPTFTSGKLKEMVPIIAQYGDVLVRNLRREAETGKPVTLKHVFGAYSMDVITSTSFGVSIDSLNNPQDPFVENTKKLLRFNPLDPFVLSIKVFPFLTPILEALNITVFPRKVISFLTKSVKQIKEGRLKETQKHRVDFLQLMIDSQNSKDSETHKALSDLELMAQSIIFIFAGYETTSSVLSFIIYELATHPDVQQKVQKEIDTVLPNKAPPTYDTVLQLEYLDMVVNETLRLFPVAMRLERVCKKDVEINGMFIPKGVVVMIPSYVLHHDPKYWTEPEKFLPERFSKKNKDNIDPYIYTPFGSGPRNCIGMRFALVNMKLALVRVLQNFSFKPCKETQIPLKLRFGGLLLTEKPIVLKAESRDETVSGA
compound,measurement,setting,value
CCCCCCCCCCCCCCO,outcome,CYP2E1 (gene 1571),inactive
same,outcome,CYP4A11 (gene 1579),inactive
same,outcome,[1],inactive
same,outcome,[2],inactive
same,outcome,[3],inactive
same,outcome,[4],inactive
same,outcome,[5],inactive
same,outcome,[6],inactive
same,outcome,CYP3A5 (gene 1577),inactive
same,outcome,[7],inactive
same,outcome,[8],inactive
same,outcome,[9],inactive
same,outcome,[10],inactive
same,outcome,[11],inactive
same,outcome,[12],inactive
same,outcome,[13],inactive
same,outcome,[14],inactive
same,outcome,[15],inactive
same,outcome,[16],inactive
CCCCCCOC(=O)CC(CC(=O)OCCCCCC)(OC(=O)CCC)C(=O)OCCCCCC,outcome,CYP2E1 (gene 1571),inactive
same,outcome,CYP4A11 (gene 1579),inactive
same,AC50,[1],17.7 µM (active)
same,outcome,[2],inactive
same,outcome,[3],inactive
same,outcome,[4],inactive
same,outcome,[5],inactive
same,outcome,[6],inactive
same,outcome,CYP3A5 (gene 1577),inactive
same,outcome,[7],inactive
same,outcome,[8],inactive
same,outcome,[9],inactive
same,outcome,[10],inactive
same,outcome,[11],inactive
same,outcome,[12],inactive
same,outcome,[17],inactive
same,outcome,[14],inactive
same,outcome,[15],inactive
same,outcome,[16],inactive
CC(C)CC(C)O (stereo unspecified),outcome,CYP2E1 (gene 1571),inactive
same,outcome,CYP4A11 (gene 1579),inactive
same,outcome,[1],inactive
same,outcome,[2],inactive
same,outcome,[3],inactive
same,outcome,[4],inactive
same,outcome,[5],inactive
same,outcome,[6],inactive
same,outcome,CYP3A5 (gene 1577),inactive
same,outcome,[7],inactive
same,outcome,[8],inactive
same,outcome,[9],inactive
same,outcome,[10],inactive
same,outcome,[11],inactive
same,outcome,[12],inactive
same,outcome,[13],inactive
same,outcome,[17],inactive
same,outcome,[14],inactive
same,outcome,[15],inactive
same,outcome,[16],inactive
O=S1(=O)CCCO1,outcome,CYP2E1 (gene 1571),inactive
same,outcome,CYP4A11 (gene 1579),inactive
same,outcome,[1],inactive
same,outcome,[2],inactive
same,outcome,[3],inactive
same,outcome,[4],inactive
same,outcome,[5],inactive
same,outcome,[6],inactive
same,outcome,CYP3A5 (gene 1577),inactive
same,outcome,[7],inactive
same,outcome,[8],inactive
same,outcome,[9],inactive
same,outcome,[10],inactive
same,outcome,[11],inactive
same,outcome,[12],inactive
same,outcome,[14],inactive
same,outcome,[15],inactive
same,outcome,[16],inactive
CCCCCCCC/C=C\CCCCCCCC(=O)OC[C@@H](O)[C@H]1OC[C@H](O)[C@H]1O,outcome,CYP2E1 (gene 1571),inactive
same,outcome,CYP4A11 (gene 1579),inactive
same,outcome,[1],inactive
same,outcome,[2],inactive
same,outcome,[3],inactive
same,outcome,[4],inactive
same,outcome,[5],inactive
same,outcome,[6],inactive
same,outcome,CYP3A5 (gene 1577),inactive
same,outcome,[7],inactive
same,outcome,[8],inactive
same,outcome,[9],inactive
same,outcome,[10],inactive
same,outcome,[11],inactive
same,outcome,[12],inactive
same,outcome,[13],inactive
same,outcome,[17],inactive
same,outcome,[14],inactive
same,outcome,[15],inactive
same,outcome,[16],inactive
NC(=O)N(O)[C@@H]1COc2cc(OCc3ccccc3)ccc21,AC50,CYP2E1 (gene 1571),50 µM (active)
same,outcome,CYP4A11 (gene 1579),inactive
same,outcome,[1],inactive
same,outcome,[2],inactive
same,outcome,[3],inactive
same,outcome,[4],inactive
same,outcome,[5],inactive
same,outcome,[6],inactive
same,outcome,CYP3A5 (gene 1577),inactive
same,outcome,[7],inactive
same,outcome,[8],inactive
same,outcome,[9],inactive
same,outcome,[10],inactive
same,outcome,[11],inactive
same,outcome,[12],inactive
same,outcome,[13],inactive
same,outcome,[17],inactive
same,outcome,[14],inactive
same,outcome,[15],inactive
same,outcome,[16],inactive
